# Data reported in publication PMC4336329 (PLoS ONE, 2015).
# Hit rate of the full screen: of about 310,000 compounds, about 14,000 (4.5%) showed an effect of 50% or more. Effects have a minus sign here. What follows is part of a selection rich in strong results, with near analogues and random picks from the rest.
# Target: human ether-à-go-go-related gene (hERG) potassium channel (human, UniProt Q12809)
# Assay: primary screen, population patch clamp on CHO cells stably expressing hERG; higher = less effect of the substance
# 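Also: peak tail current of the secondary pulse compared with the same well before compound.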
# Sequence of human ether-à-go-go-related gene (hERG) potassium channel (Q12809 whole entry, looked up): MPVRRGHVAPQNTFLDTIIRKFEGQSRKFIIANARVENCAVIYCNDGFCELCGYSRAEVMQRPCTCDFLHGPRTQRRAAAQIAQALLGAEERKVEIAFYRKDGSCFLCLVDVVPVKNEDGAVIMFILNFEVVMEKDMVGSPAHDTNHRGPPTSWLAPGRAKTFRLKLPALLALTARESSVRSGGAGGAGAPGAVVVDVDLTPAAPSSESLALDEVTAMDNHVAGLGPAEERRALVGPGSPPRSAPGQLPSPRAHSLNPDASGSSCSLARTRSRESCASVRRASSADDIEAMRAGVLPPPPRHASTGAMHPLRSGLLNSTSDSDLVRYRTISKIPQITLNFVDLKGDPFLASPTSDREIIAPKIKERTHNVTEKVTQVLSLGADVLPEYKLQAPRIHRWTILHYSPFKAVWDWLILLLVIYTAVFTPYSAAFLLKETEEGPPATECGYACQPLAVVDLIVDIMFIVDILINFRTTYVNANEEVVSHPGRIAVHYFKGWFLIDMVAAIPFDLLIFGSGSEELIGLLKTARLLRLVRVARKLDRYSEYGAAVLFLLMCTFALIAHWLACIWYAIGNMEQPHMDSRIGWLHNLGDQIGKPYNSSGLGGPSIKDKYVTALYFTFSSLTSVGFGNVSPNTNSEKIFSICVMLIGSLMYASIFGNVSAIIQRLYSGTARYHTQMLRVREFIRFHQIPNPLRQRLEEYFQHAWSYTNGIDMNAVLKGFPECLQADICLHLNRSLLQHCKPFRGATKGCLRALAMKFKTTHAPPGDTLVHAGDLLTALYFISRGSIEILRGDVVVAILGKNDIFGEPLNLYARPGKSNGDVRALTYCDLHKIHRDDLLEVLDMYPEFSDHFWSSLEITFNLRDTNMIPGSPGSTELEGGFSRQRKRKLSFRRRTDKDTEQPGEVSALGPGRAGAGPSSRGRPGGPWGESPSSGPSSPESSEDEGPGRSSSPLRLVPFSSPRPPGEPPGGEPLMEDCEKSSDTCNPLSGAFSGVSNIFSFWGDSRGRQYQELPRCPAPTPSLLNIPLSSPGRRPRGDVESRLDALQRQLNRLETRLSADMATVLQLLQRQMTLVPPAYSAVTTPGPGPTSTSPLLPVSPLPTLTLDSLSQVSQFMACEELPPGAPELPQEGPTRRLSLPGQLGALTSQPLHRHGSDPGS
row,SMILES,"hERG current change (%, negative = inhibition) at 10uM [%]"
1,CCN(CC(=O)NCc1cccs1)C(=O)CCC(=O)c1ccc(C)cc1,-46.9
2,COCCNCC(=O)NC12CC3CC(CC(C3)C1)C2,8.91
3,COc1ccc([N+](=O)[O-])cc1NCc1cccc([N+](=O)[O-])c1,-62.6
4,Cc1ccc(OCC(=O)N2CCN(C(=O)c3cccnc3)CC2)cc1,-4.29
5,Cc1ccc(Sc2ccc(CN3CCCCC3)cc2[N+](=O)[O-])cc1,-27.4
6,Cc1cccc(C(=S)N2CCOCC2)n1,5.42
7,O=C(NCc1ccc(F)cc1)c1cccc(S(=O)(=O)N2CCOCC2)c1,-25.4
8,CCCS(=O)(=O)N1CCCC(C(=O)NCCCN(C)c2ccccc2)C1 (stereo not shown),5.82
9,Cc1cccc(C)c1NC(=O)CSc1nnnn1C,-1.61
10,CCCN1CCC(=O)N([C@H](COc2ccccc2)CC(C)C)CC1,-81.9
11,Cc1ccccc1C(=O)Nc1cccc(-c2ccc3nncn3n2)c1,-2.94
12,Cn1c(=O)c2c(nc(NCc3ccc4c(c3)OCO4)n2Cc2ccc(F)cc2)n(C)c1=O,-5.77
13,COc1ccc(CNC(=O)[C@H](C)N2C(=O)N3CCc4c([nH]c5ccc(OC)cc45)[C@@]3(C)C2=O)cc1,9.36
14,COc1ccc(OCC(=O)N2CCN(Cc3ccc4c(c3)OCO4)CC2)cc1,-12.2
15,Cc1ccc(C(CC(=O)N2CCCCC2)c2ccccc2)c(O)c1C (stereo not shown),-22.1
16,Cc1cc(Br)cc(C)c1OCCCCN(C)C.O=C(O)C(=O)O,-54.4
17,CN(C)CCN(C(=O)c1ccc2c(c1)CCCC2)c1nc2cc3c(cc2s1)OCCO3.Cl,5.76
18,Cc1ccc(NC(=O)c2cccs2)cc1NC(=O)c1cccc(F)c1,5.36
19,CC(=O)N1CCN(c2ccc(NC(=O)c3ccc([N+](=O)[O-])cc3)cc2)CC1,1.37
20,O=C(Cc1csc(NC(=O)Nc2cccc(Cl)c2)n1)NCc1ccccn1,-5.14
21,COc1ccccc1NC(=O)c1ccccc1-c1nc(-c2ccccc2OC)no1,-57.7
22,Cc1ccc(C(=O)N/C(=C\c2ccc(C(C)C)cc2)C(=O)NCCCN2CCOCC2)cc1,-72.3
23,Cc1cc2cc(CNC(=O)Nc3ccc(Cl)c(Cl)c3)ccc2n1C,2.71
24,CCCCN(C(=O)c1cccc(S(=O)(=O)N2CCCCC2)c1)C1CCS(=O)(=O)C1 (stereo not shown),-52.1

row,SMILES,"hERG current change (%, negative = inhibition) at 10uM [%]"
1,O=C(NCCCN1CCOCC1)c1ccc(N2CCCC2)c([N+](=O)[O-])c1,-16.8
2,CCN1CCN(C(CNS(=O)(=O)c2ccccc2)c2ccccc2)CC1 (stereo not shown),-34.8
3,COc1ccccc1C(=O)Nc1ccnn1C1CCN(Cc2cnn(C)c2)CC1,-55.6
4,Cc1ccc(NC(=O)CSc2nnc(CNC(=O)c3ccccc3F)o2)cc1,2.03
5,O=C(Cn1ccc([N+](=O)[O-])n1)Nc1nc2ccccc2s1,-45.8
6,COc1ccc(C(=O)c2nc3ccccc3n2C(C)C)cc1OC,-16.5
7,O=C(CCCN1C(=O)c2cccnc2Oc2ccc(Cl)cc21)N1CCCCC1,-9.27
8,CC(C)Sc1ccc([N+](=O)[O-])cc1C(=O)Nc1ccncc1,-11.7
9,COc1ccc(NC(=O)Cn2c(=O)cnc3ccccc32)cc1S(=O)(=O)N1CCCCC1,-10.9
10,CCN(CCn1cccn1)C(=O)CCc1nnc(CCCc2ccccc2)o1,-37
11,Cc1c(Cl)cccc1NC(=S)NC(=O)c1cncc(Br)c1,17.6
12,CCOC(=O)c1c(C)[nH]c(C)c1S(=O)(=O)NCCc1sccc1C,-0.705
13,Br.CC(C)(C)C(=O)Cn1c(NCCO)nc2ccccc21,5.72
14,O=C(c1ccc(F)cc1)N1CCC(N2CCCCCC2)CC1,-26
15,O=C(CN1C(=O)NC2(CCCc3ccccc32)C1=O)c1ccc(Br)cc1 (stereo not shown),-20.4
16,Cc1ccc(N/C=C/C(=O)c2ccco2)c(O)c1,8.63
17,COC(=O)/C(=C\Nc1ccc(Cl)cc1Cl)NC(=O)c1ccccc1,-4.83
18,CCCn1c(CN2CCN(C(=O)c3ccco3)CC2)nc2c1c(=O)n(C)c(=O)n2C,-10.3
19,CCS(=O)(=O)Nc1ccc(C2=NN(C(=O)c3ccccc3)C(c3cccs3)C2)cc1 (stereo not shown),4.84
20,CCc1c(C)nc(N)nc1N1N=C1SC(C(C)=O)C(C)=O,27.8
21,O=C(Cn1c(=O)cnc2ccccc21)Nc1cccc(S(=O)(=O)N2CCOCC2)c1,-21
22,COc1ccc(CN(CCN)C2CC(C)N(C)CC2C)cc1.Cl (stereo not shown),7.07
23,CCOC(=O)c1cnc2c(cnn2C)c1NCc1ccc(OC)cc1,16
24,COc1ccc(N2CCN(C(=O)c3cc4c(C)nc5ccccc5c4o3)CC2)cc1,-47

row,SMILES,"hERG current change (%, negative = inhibition) at 10uM [%]"
1,ClCc1ncc(-c2ccc(Cl)cc2)o1,33.5
2,O=[N+]([O-])c1ccc(/C=N/Nc2cc(Cl)nc(-c3ccccc3)n2)cc1,2.34
3,COc1ccc(OCCOC(=O)c2nc3nccc(C)n3n2)cc1,-3.15
4,C[C@@H](C(=O)N[C@@H](Cc1c[nH]c2ccccc12)C(=O)O)n1nnc2ccccc2c1=O,41.7
5,CCCn1c(SCN2C(=O)c3ccccc3C2=O)nc2cc(Cl)ccc2c1=O,16.5
6,Cc1nn(C(C)C(=O)NCCCN2CCCCCC2)c(=O)c2c1sc1ccccc12 (stereo not shown),-28.1
7,CC(=O)N1CCN(c2ccccc2NC(=O)c2ccc(Br)o2)CC1,-54.4
8,CCN1C(=O)/C(=C\N2CCN(c3ccc(F)cc3)CC2)SC1=S,15.5
9,Cl.c1ccc(CCN=C2CCCc3c2[nH]c2ccccc32)cc1,-73.2
10,O=C(NCCc1nc2ccccc2[nH]1)c1ccc([N+](=O)[O-])cc1,-56.8
11,COc1cc([C@@H]2c3cc4c(cc3[C@@H](O)[C@H]3COC(=O)[C@H]23)OCO4)cc(OC)c1O[Si](C)(C)C(C)(C)C,17.8
12,COc1ccccc1C(c1nnnn1C(C)(C)C)N1CCN(C(=O)c2ccco2)CC1 (stereo not shown),-53.9
13,C=CCN(c1ccccc1)S(=O)(=O)c1cccc(C(=O)NCC(c2ccc(F)cc2)N2CCOCC2)c1 (stereo not shown),-29.6
14,COc1ccc(-c2cc(C)no2)cc1S(=O)(=O)N1CCN(c2ccccn2)CC1,-63.7
15,Cc1ccc2c(C)c(C(=O)N(Cc3ccncc3)CC3CCCO3)oc2c1C (stereo not shown),-51.9
16,O=c1[nH][nH]c(-c2ccccc2)c1C=Nc1ccc(Cl)cc1,-23
17,CCOC(=O)C1CCCN(C(=O)Cn2cccc2C(=O)c2ccccc2)C1 (stereo not shown),-11.5
18,COc1ccccc1CCN1CCCC(CN(C)C(=O)c2ccc3nc[nH]c3c2)C1 (stereo not shown),12.1
19,CCOC(=O)N1CCN(CCC(=O)Nc2ccc(Br)cc2)CC1,-33.2
20,Cc1ccc(C)c(N2CCN(CC(=O)Nc3ccc4[nH]c(=O)[nH]c4c3)CC2)c1,-3.56
21,CCn1cc2nc(SCC(=O)Nc3ccc(OC)cc3OC)n(Cc3ccc(OC)cc3)c(=O)c2n1,1.42
22,S=C(NCc1cccnc1)Nc1cccc(Cl)c1,-9.78
23,COC(=O)c1cc(S(=O)(=O)NCC2CCN(Cc3cccc(F)c3)CC2)c[nH]1,-16.7
24,CCN(CC)CC(=O)Nc1cc(N(C)C)nc2ccccc12.O=C(O)C(=O)O,-35.3

row,SMILES,"hERG current change (%, negative = inhibition) at 10uM [%]"
1,CN1CCN(c2ccccc2NC(=O)C(Cc2ccccc2)n2cccc2)CC1 (stereo not shown),-65.6
2,CCOc1ccc(C(=O)c2cccs2)cc1,-6.82
3,CNC(=O)COc1coc(CN2CCN(C(=O)c3ccco3)CC2)cc1=O,7.13
4,O=C(NC1CCCN(Cc2ccc(Cl)cc2)C1)c1ccnc(Cl)c1 (stereo not shown),-38.6
5,CC(C)C(=O)Nc1ccc(NC(=O)CCc2ccccc2)cn1,18.4
6,N#Cc1cc(Sc2ccccn2)c([N+](=O)[O-])cc1C#N,-18.9
7,C/C(=N\OCC(=O)Nc1ccccc1C(C)(C)C)c1ccc2c(c1)OCCO2,-10.9
8,c1cc2c(cc1-c1[nH]ncc1CN1CC3C[C@@H]4CC1C[C@H](C3)C4)OCO2,-44.3
9,COc1cccc(CN(C)C(=O)c2ccc(OCC(=O)Nc3cccc(C(F)(F)F)c3)c(OC)c2)c1,-26.2
10,CC(=O)c1cccc(CN2CCN(CC(C)C)C(CCO)C2)c1 (stereo not shown),5.29
11,O=C(NC1CCCc2c1cnn2-c1ccccc1F)c1ccccn1 (stereo not shown),5.09
12,CCN(CCN1CCCC1)C(=O)c1cc(COc2ccccc2SC)on1,-32.1
13,CCOc1cccc(CN2CCCC(C(=O)c3cc(Cl)ccc3OC)C2)c1O (stereo not shown),-64.3
14,Cn1c(N)c(C(=O)COC(=O)C23CC4CC(CC(C4)C2)C3)c(=O)n(C)c1=O,-22.6
15,O=C(C1CCCN1S(=O)(=O)c1cccc2cccnc12)N1CCN(c2ccccc2)CC1 (stereo not shown),-45
16,CCOC(=O)c1snc(C(=O)NC2CCCCC2)c1N,-6.13
17,CCc1cc2ccc(C)cc2nc1SCC(=O)NNC(=O)c1ccco1,12
18,CN(C)c1ccc(N=C/C=C2\N(C)c3ccccc3C2(C)C)cc1,-82.8
19,Cc1cccn2c(=O)c3cc(C(=O)NCCc4ccccc4)sc3nc12,-6.84
20,Cc1ccc(C(=O)N/C(=C\c2cn(S(=O)(=O)N(C)C)c3ccccc23)C(=O)NCCCN2CCOCC2)cc1,-18.7
21,CN1CCN(c2ccc(S(=O)(=O)N3CCOCC3)cc2NC(=O)CCc2ccccc2)CC1,-8.75
22,CN1CCN(CC(=O)Nc2ccc(OC(F)(F)F)cc2)CC1.Cl,-65.1
